Source: PubChem (several laboratories)
Most compounds without a hit are left out; they make up all but 3.7% or so of the library.
FadD28 binding: M. tuberculosis FadD28 bisubstrate binding inhibition | FadD28 bisubstrate probe binding, fluorescence polarization | 0.22% of 360,000 active | inhibition, % at 12.5 µM | AID 588549; in the data active = inhibition above about 8.5%, passing the limit was not always enough
Rv3671c protease: inhibitors of M. tuberculosis serine protease Rv3671c; inhibition, % at 5.96 µM; 0.048% of 320,000 active; in the data active = inhibition above about 38%;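 note: extracellular domain of Rv3671c used as enzyme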
Target sequence (P9WHR9 whole entry, looked up, the tested form may be a part): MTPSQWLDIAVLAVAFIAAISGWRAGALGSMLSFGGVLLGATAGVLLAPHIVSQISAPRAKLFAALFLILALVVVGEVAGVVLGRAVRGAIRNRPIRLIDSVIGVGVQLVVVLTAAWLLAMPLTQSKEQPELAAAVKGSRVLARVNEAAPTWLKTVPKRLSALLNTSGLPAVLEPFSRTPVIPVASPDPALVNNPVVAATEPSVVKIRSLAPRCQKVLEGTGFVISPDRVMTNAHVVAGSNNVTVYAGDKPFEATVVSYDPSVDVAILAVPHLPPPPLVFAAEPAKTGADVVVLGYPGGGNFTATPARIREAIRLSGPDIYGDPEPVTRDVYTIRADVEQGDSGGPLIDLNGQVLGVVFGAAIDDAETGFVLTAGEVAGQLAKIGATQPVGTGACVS
Mtb FBA inh: Mtb fructose-bisphosphate aldolase inhibition | P9WQA3 | purified M. tuberculosis FBA, fluorescence read-out | inhibition, % at 1 µM | 2.3% of 360,000 active | AID 588726
UGM FP inh: Mtb UDP-galactopyranose mutase inhibition | P9WIQ1 | purified UGM, fluorescence polarization probe displacement | inhibition, % at 10 µM | 0.06% of 320,000 active | AID 504406; in the data active = inhibition above about 10%, passing the limit was not always enough
GDH-TPI counter-1: counter-screen for M. tuberculosis FBA inhibitors: GDH-TPI coupled enzymes; GDH-TPI coupled enzyme counterscreen, NADH absorbance; inhibition, % at 4.8 µM; 1.2% of 360,000 active; in the data active = inhibition above about 30%
Mtb bLac sens: beta-lactam sensitization of Mtb H37Rv | M. tuberculosis H37Rv growth with meropenem, percent inhibition | inhibition, % at 25 µM | AID 434955 | 0.27% of 330,000 active; call rule not given here;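 note: growth measured after seven days incubation then overnight dye step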
Mtb FBA confirm: confirmation of M. tuberculosis fructose-bisphosphate aldolase inhibitors; shares compounds with Mtb FBA inh; purified M. tuberculosis FBA, fluorescence read-out; inhibition, % at 1 µM; 78% of 5,600 active
GDH-TPI counter-2: inhibits GDH-TPI coupling enzymes, flagging Mtb FBA hits. inhibition, % at 1 µM. 81% of 5,600 active. shares compounds with Mtb FBA inh. GDH-TPI coupled enzyme counterscreen, fluorescence. AID 652141; in the data active = inhibition above about 10%
GDH-TPI DR: GDH-TPI dose response counter-screen for Mtb FBA | shares compounds with Mtb FBA inh | GDH-TPI coupled enzyme assay, fluorescence, artifact counterscreen | IC50, µM | 79% of 170 active; call rule not given here
A number is an active result; – = inactive; ? = inconclusive; · = not tested or not shown; + = active, no number. Cut-off read from the data, not from the text of the source, unless noted: active = inhibition above about 27%; inactive = the rest.

SMILES	FadD28 binding	Rv3671c protease	Mtb FBA inh	UGM FP inh	GDH-TPI counter-1	Mtb bLac sens	Mtb FBA confirm	GDH-TPI counter-2	others
Cn1c2ccccc2c2nnc(SCC(N)=O)nc21	–	–	–	–	–	–	·	·
CC(C)c1ccc(C2NC(=O)NC3=C2CCc2ccccc23)cc1 (stereo unspecified)	–	–	32	–	–	–	63	35
CNC(=S)N(CCCO)Cc1cc2cc3c(cc2[nH]c1=O)OCO3	–	–	30.5	–	–	–	85.2	65.2
CC1CC(C)(C)CC2(C1)NC(=O)N(CC(=O)N1CCN(S(=O)(=O)c3ccc(F)c(F)c3F)CC1)C2=O (stereo unspecified)	–	·	–	·	–	·	·	·
Cc1cc(=O)oc2cc(NC(=O)c3cc4ccccc4o3)ccc12	·	–	·	–	·	–	·	·
O=P1(O)Cc2ccccc2-c2ccccc21	–	·	–	·	–	·	·	·
COc1ccc(OC)c(NC(=O)c2cnc3n(c2=O)CCS3)c1	–	–	–	–	–	–	·	·
Cc1cccc2nc3ccccc3cc12	–	–	33	–	–	–	49	33
O=C(NCc1ccccc1Br)c1cccc2c1C(=O)c1ccc(N3CCC(Cc4ccccc4)CC3)cc1S2(=O)=O	–	–	–	–	–	–	·	·
COc1ccc(NC(=O)c2cc(C3CCCCN3C(=O)C3CCCCC3)on2)c(C)c1 (stereo unspecified)	–	·	–	·	–	·	·	·
O=C(O)C1CCN(S(=O)(=O)c2cccs2)CC1	–	–	31.6	–	–	–	57.2	36.3
CSC[C@H]1CN(c2ccccc2)C(=O)[C@@H]1CC(=O)Nc1ccc(Br)cc1	–	·	–	·	–	·	·	·
CN1CCN(c2ccccc2NC(=O)c2ccc(-c3ccccc3[N+](=O)[O-])o2)CC1	–	–	–	–	–	–	·	·
COc1ccc2oc(=O)c(-c3nc(C)cs3)cc2c1	–	–	35	–	–	?	111	78
NC(=O)C1CCN(C(=O)COc2ccc3c4c(c(=O)oc3c2)CCCC4)CC1	–	–	78.7	–	–	–	166.3	135.6
C[C@@H]1CN([C@@H](C)CO)C(=O)CCCn2nncc2CO[C@@H]1CN(C)C(=O)Cc1ccccc1	–	·	–	·	–	·	·	·
CCn1nc2cc(C(=O)NCC34CC5CC(CC(C5)C3)C4)ccc2c1OC	–	–	28	–	–	–	–	–	GDH-TPI DR=4
CN(C)c1ccc(/C=N/NC2=NS(=O)(=O)c3ccccc32)cc1	–	–	–	–	–	–	·	·
O=C1N/C(=N/O)S/C1=C/c1cccnc1	–	–	–	–	–	–	·	·
O=C1c2cccc3cccc(c23)C(=O)N1Cc1cccnc1	–	–	41	–	–	–	–	–
Cc1cc(=O)oc2c(C)c(OCC(=O)NCc3ccccn3)ccc12	–	–	–	–	–	–	·	·
O=C(Nc1ccc2oc(-c3ccccc3F)nc2c1)c1ncn[nH]1	–	–	37	–	–	–	158	143
Cc1c(OC(C)C(=O)NCCCN2CCOCC2)ccc2c1oc(=O)c1ccccc12 (stereo unspecified)	–	–	74	–	–	–	–	–
CCCCc1nnc(NC(=O)Cc2ccc(S(=O)(=O)N3CCOCC3)s2)s1	–	–	–	–	–	–	·	·
CC(C)(C)OC(=O)NCC(=O)NNC(=O)C(C(=O)OCc1ccccc1)c1ccccc1 (stereo unspecified)	–	–	–	–	–	–	·	·
SMILES	FadD28 binding	Rv3671c protease	Mtb FBA inh	UGM FP inh	GDH-TPI counter-1	Mtb bLac sens	Mtb FBA confirm	GDH-TPI counter-2	others
COc1ccc2oc3ccccc3c(=O)c2c1	–	–	101	–	–	–	+	+
[O-][n+]1nc2ccccc2c2ccccc21	–	·	37	·	–	·	88	78
COc1ccccc1-c1cc(-c2ccc(O)cc2)nc(N)c1C#N	–	–	66.4	–	–	–	139.9	109.2
CCCc1cc2c(=O)n(NC(=O)c3nn(C)cc3[N+](=O)[O-])c(C)nc2s1	–	–	–	–	–	–	·	·
CCN(CC)c1ccc(/C=N/Nc2nc(C)cc(C)n2)cc1	–	–	–	–	–	–	·	·
CCCS(=O)(=O)NC(=O)C1(C)CCN(C(=O)c2ccc3ccccc3c2)C1 (stereo unspecified)	–	·	–	·	–	·	·	·
O=C(O)c1cc(OCc2ccccc2)cc(OCc2ccccc2)c1	–	–	–	–	–	–	·	·
COc1ccc(C(=O)Nc2nc(CC(=O)NCc3c(F)cccc3F)cs2)cc1	–	·	–	·	–	·	·	·
CCC(=O)c1c[nH]c(C(=O)NCc2cccc(C(F)(F)F)c2)c1	–	–	79.2	–	–	–	+	+
COc1cc2sc(-c3ccc(S(C)(=O)=O)cc3)c(C(=O)NCc3ccc(C)o3)c2cc1OC	–	–	37.2	–	–	–	99.5	83.3
CCc1cc(=O)oc2cc(C)cc(OC(C)C(=O)NC3CC(C)(C)NC(C)(C)C3)c12 (stereo unspecified)	–	–	72	–	–	–	49	42
CCCc1cc(=O)oc2cc(C)cc(OCC(=O)NCCCN3CCCC3=O)c12	–	–	66	–	–	–	+	+
NS(=O)(=O)c1ccc(CCNCC(=O)N2CCC(Cc3ccccc3)CC2)cc1	–	–	–	–	–	–	·	·
COc1ccc(C2Nc3ccccc3C(=O)N2NC(C)=O)cc1OC (stereo unspecified)	–	–	36	–	–	–	36	26
CC1=C(C)C(=O)N(C(C)CCc2ccccc2)C1=O (stereo unspecified)	–	–	39.6	–	–	–	89.0	74.7
O=C1CCCc2sccc2N1	–	–	–	–	–	–	·	·
O=C(O)c1cc2cc(OCc3ccccc3)ccc2[nH]1	–	–	39	–	–	–	129	97
CCOc1ccc2[nH]c3c(NCCO)ncnc3c2c1	–	·	77.9	–	–	–	45.3	43.5
COc1cc2nc(N3CCNCC3)nc(N)c2cc1OC	–	–	56	–	–	–	–	–
COc1ccc(C(NC(=O)C2CCN(CCc3ccccc3)CC2)c2ccccn2)cc1 (stereo unspecified)	–	·	–	·	–	·	·	·
CCCNc1cc(C)c(C#N)c2nc3ccccc3n12	–	–	69	–	–	–	55	45
C=CCOc1ccc(CNc2ccc3[nH]c(=O)[nH]c3c2)cc1OC	–	·	85.1	·	–	·	113.7	88.0
O=c1[nH]cnc(O)c1C(c1ccc2c(c1)OCO2)c1c(O)nc[nH]c1=O	–	–	–	–	–	–	·	·
O=C(Nc1cccc2ccccc12)N1CCc2ccccc2C1	–	–	43	–	–	–	–	–	GDH-TPI DR=–
COc1ccc(CNC(=S)Nc2cccc(OC)c2)cc1	–	–	–	–	–	–	·	·
